Screening results: PubChem BioAssay, several laboratories
Sampled rows, rich in hits. Any-hit rate of the full collection: about 1.7%.
Vif imaging = HIV Vif self-association inhibitors, primary screen, imaging, HEK293T, single point; inhibition, % at 7.49 µM; actives 0.35% (n = 340,000); HEK293T cells, Vif self-association by quenched fluorescence, 24 h; in the data active means inhibition above about 50%, passing the limit was not always enough; inconclusive means no clear call, values can overlap the other calls; inactive means below about 31%
ARNT-TACC3 inh = disruptors of ARNT/TACC3 protein interaction, primary screen, biochemical, AlphaScreen, single concentration; Transforming acidic coiled-coil-containing protein 3 (Homo sapiens), Q9Y6A5; AlphaScreen His-ARNT PAS-B/GST-TACC3 binding, luminescence; TACC3 fragment carries E629A point mutation; inhibition, % at 9.99 µM; actives 0.66% (n = 390,000); AID 623870, 2012;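 active means mean inhibition of replicates at least 50% and at least half of replicates each reaching 50%; inconclusive means half or more replicates reach 50% but mean below 50%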;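 further: 0% = complete ARNT plus TACC3 wells and 100% = ARNT alone without TACC3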
aDG glyco up = activators of alpha-DG glycosylation, primary screen, uHTS, Pro5-aDG cells, AlphaScreen | alpha-DG glycosylation AlphaScreen (IIH6); 0% Pro5, 100% B10-LARGE cell signal | activation, % at 10 µM | actives 0.22% (n = 360,000) | AID 624168, 2012;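 active means activation of at least 8% versus controls, or a plate z-score of at least 8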;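 further: Pro5 are CHO cells carrying HIG-tagged alpha-DG that lacks glycosylation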
N-glyco inh = increase of ERlucT glycosylation luciferase signal, primary screen, N-linked glycosylation inhibitor project, D54 ERlucT cells, luminescence, set 2; actives 0.23% (n = 360,000); reporter increase, % at 12.5 µM; D54 ERlucT glycosylation luciferase reporter, 24 h; percent of 100 nM tunicamycin response;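 active means mean luciferase reporter signal, scaled so untreated is 0 and the glycosylation-blocking control 100, at or above a set limit in every replicate; inconclusive means mean reaches the limit but not every replicate does; inactive means mean below the limit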;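 further: luciferase carries N-glycosylation sites so blocking glycosylation raises the light; 0% = median of neutral control wells and 100% = median of 100 nM tunicamycin wells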
Cardio protect = cardioprotection against H2O2-induced cell death, primary screen, uHTS, H9c2 cells, ATPLite luminescence; protection from H2O2 cell death, % at 20 µM; H9c2 cardiomyocytes, H2O2 injury protection, 2 h; actives 0.63% (n = 360,000);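 active means compounds giving at least 50% protection of heart cells from peroxide-induced death in the single-dose screen, raw or plate-pattern-corrected value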;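 further: 0% = DMSO wells with peroxide and 100% = DMSO wells without peroxide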
Starred values were filed as active, the others as inactive; ? = inconclusive; / = no result shown; + = active, no number.

SMILES	Vif imaging	ARNT-TACC3 inh	aDG glyco up	N-glyco inh	Cardio protect
C1=C(c2ccccc2)CCN(c2nc3ccccc3n3cnnc23)C1	-12.7	1.0	-0.3	4.5	66.8*
CCOc1cc(C(c2c(C)[nH][nH]c2=O)c2c(C)[nH][nH]c2=O)cc([N+](=O)[O-])c1O	-10.4	+	0.0	2.1	-0.6
O=c1[nH]c2cccc(F)c2n2cccc12	6.5	-13.1	-0.1	3.5	51.0*
C[C@@H]1CN([C@@H](C)CO)C(=O)c2cc(-c3ccccc3F)cnc2O[C@H]1CN(C)C(=O)C1CCCCC1	/	-3.5	/	/	/
O=C(N/N=C/c1cccc(O)c1)c1cc(-c2ccc3c(c2)OCO3)n[nH]1	-0.9	/	-0.4	-2.4	76.5*
Cc1noc(C)c1S(=O)(=O)N(C)C[C@H]1OCCCC[C@H](C)Oc2ccc(NS(=O)(=O)c3cccs3)cc2C(=O)N([C@H](C)CO)C[C@H]1C	/	-2.0	/	/	/
CCCNC(=O)Nc1ccc2c(c1)C(=O)N(C)C[C@@H](OC)[C@@H](C)CN[C@H](C)CO2	/	-2.5	/	/	/
CC(C)(C)OC(=O)NCCCCCNC(=O)c1[nH]cnc1C(=O)Nc1ccccc1	/	9.5	0.3	-0.7	35.1
Cc1nn2c(=S)[nH]nc2[nH]c1=O	0.7	-0.8	0.0	-0.6	1.4
COc1cccc(S(=O)(=O)N2C[C@H](O)COC[C@@H]3O[C@@H](CC(=O)N4CCCCC4)CC[C@H]32)c1	/	-24.0	/	/	/
CCOC(=O)C[C@@H](C#N)NC(=O)[C@@H]1CCCN1C(=O)[C@@H](NC(=O)c1ccc(N)c(Cl)c1)C(C)(C)C	75.5*	/	-0.4	2.0	13.6
COC(=O)c1ccc(COc2ccc(C)cc2[N+](=O)[O-])o1	-4.7	2.3	0.1	0.8	3.9
CC1=C/C(=C(/c2cc(C)c(O)c(Br)c2)c2ccccc2S(=O)(=O)O)C=C(Br)C1=O	15.7	49.0*	-0.4	-6.5	-7.7
C[C@@H]1CN([C@@H](C)CO)C(=O)CCCn2nncc2CO[C@@H]1CN(C)Cc1ccc2c(c1)OCCN2C	/	4.5	/	/	/
COCc1nnc(NC(=O)c2ccc(S(=O)(=O)N3CCOCC3)cc2)o1	-7.4	45.2*	0.0	-0.6	0.4
Oc1c(CN2CCN(c3ccccn3)CC2)cc(Cl)c2cccnc12	-3.1	59.6*	-1.1	-3.0	28.4
Oc1c(Br)cc(Br)cc1C=NCc1ccccc1	7.2	1.6	0.5	-0.6	76.3*
CCCNC(=O)C[C@@H]1CC[C@@H]2[C@H](COC[C@@H](O)CN2Cc2ccccc2F)O1	/	-7.8	/	/	/
C=CCC[C@@H](Cc1ccc(F)cc1)C(=O)OC[C@@H](Cc1c[nH]c2ccccc12)NC(=O)[C@@H](CC=C)CC(=O)NCCO	-4.9	4.1	-0.2	-1.7	49.8
C=CS(=O)(=O)c1c2cc(OC)ccc2nc2ccc(OC)cc12	1.1	-6.2	0.0	53.1*	-16.5
CCCNC(=O)C[C@@H]1CC[C@@H]2[C@H](COC[C@H](O)CN2C(=O)Nc2c(C)noc2C)O1	/	-13.5	/	/	/
CCOC(=O)c1cnc[nH]c1=O	-7.6	6.0	-0.2	1.2	0.9
Cc1ccc(S(=O)(=O)N(C)C[C@@H]2Oc3ccc(NS(C)(=O)=O)cc3C(=O)N([C@@H](C)CO)C[C@@H]2C)cc1	/	-1.2	/	/	/
Cc1ccc(NS(=O)(=O)c2cccc(C(=O)NC3CCN(Cc4ccccc4)CC3)c2)cc1	-3.6	1.3	0.7	-8.5	-18.4
CN(CC(=O)Nc1ccc(F)cc1)C(=O)CCc1nc2ccccc2c(=O)[nH]1	5.2	-21.4	-0.2	1.8	60.1*
Oc1ccc(Br)cc1C=Nc1ccc(Cl)cc1	10.2	/	-0.5	1.8	50.0*
CC(=O)c1ccc(-c2cnc3c(NC=O)cc(-c4ccc(C(=O)NC5CC5)cc4)cn23)cc1	/	/	0.1	-17.2	95.4*
O=C(COc1ccccc1F)Nc1ccc2c(c1)CCC2	-1.1	1.3	0.3	1.3	-1.5
CC[C@@H]1CC=C[C@H]2[C@H]1C(=O)N(Cc1ccccc1)[C@H]2c1ccoc1	2.8	0.5	-0.2	38.2*	-20.3
C[C@@H]1CCCCO[C@H](CN(C)C(=O)Cc2ccccc2)[C@H](C)CN([C@H](C)CO)C(=O)c2cc(NS(=O)(=O)c3cccs3)ccc2O1	/	-23.9	/	/	/
